Assay results: the supplement of paper PMC11732987, “Enantioselective OTUD7B fragment discovery through chemoproteomics screening and high-throughput optimisation” (Communications Chemistry, 2025)

Tests used:
Experiment in all cases: log2 ratio of Biotin-Ahx-Ub-VS probe labelling (fragment/DMSO); higher = less target engagement (more negative = stronger competition), active = hit call of the paper (q ≤ 0.05, log2 ratio ≤ -1)
Conditions in all cases: compound concentration: 200 uM; treatment time: 3 h
[1] = molecular target: T1, USP19 (UniProt O94966)
T1 sequence (whole entry): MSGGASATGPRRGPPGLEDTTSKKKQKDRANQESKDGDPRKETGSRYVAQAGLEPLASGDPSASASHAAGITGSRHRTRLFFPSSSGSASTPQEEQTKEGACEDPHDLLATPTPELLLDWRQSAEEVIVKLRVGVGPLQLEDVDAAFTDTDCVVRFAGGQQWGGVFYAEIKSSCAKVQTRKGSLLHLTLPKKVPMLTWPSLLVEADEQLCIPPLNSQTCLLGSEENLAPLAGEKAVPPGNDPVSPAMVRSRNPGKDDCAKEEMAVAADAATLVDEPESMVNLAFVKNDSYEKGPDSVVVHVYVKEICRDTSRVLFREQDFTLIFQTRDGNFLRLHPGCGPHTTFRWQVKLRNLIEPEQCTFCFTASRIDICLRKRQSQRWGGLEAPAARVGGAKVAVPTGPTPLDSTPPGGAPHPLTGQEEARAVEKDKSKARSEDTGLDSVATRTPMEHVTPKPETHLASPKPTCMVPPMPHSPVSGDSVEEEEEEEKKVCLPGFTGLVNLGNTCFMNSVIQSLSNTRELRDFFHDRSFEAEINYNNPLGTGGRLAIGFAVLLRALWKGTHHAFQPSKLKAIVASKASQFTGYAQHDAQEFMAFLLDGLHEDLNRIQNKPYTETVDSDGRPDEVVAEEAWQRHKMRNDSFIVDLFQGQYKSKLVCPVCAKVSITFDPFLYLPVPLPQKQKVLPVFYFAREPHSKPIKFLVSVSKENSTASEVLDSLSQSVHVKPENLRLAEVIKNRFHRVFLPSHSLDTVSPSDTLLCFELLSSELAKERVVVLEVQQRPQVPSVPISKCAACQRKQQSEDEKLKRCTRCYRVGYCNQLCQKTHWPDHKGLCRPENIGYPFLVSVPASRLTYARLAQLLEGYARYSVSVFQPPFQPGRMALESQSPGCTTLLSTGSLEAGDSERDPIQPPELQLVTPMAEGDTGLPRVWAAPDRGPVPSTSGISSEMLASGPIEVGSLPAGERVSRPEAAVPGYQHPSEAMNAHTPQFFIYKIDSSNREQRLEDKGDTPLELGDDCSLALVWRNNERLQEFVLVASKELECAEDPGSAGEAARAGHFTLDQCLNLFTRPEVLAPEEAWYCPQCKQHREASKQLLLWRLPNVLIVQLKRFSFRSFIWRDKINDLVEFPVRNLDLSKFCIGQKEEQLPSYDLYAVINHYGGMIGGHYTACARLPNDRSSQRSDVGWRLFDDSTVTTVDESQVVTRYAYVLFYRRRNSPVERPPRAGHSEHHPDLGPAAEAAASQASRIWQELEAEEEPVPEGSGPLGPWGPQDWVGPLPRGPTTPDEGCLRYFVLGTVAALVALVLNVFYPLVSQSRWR
Procedure, shortened: (§1)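 Each value is an average log2 ratio of fragment to vehicle, tested by unpaired t-test. The underlying Spectronaut label-free quantities were global-median-normalised, and only proteins with ≥2 unique peptides were included. Triplicate HEK293T lysate samples (495 µg) were exposed to fragment at 200 µM or vehicle for 3 h, then to Biotin-Ahx-Ub-VS at 0.5 µM final for 1 h, before NeutrAvidin enrichment of labelled DUBs, LysC and trypsin digestion, and diaPASEF LC-MS/MS.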

[2] = molecular target: USP24 (UniProt Q9UPU5)
Procedure, shortened: as §1

[3] = molecular target: T2, USP25 (UniProt Q9UHP3)
T2 sequence (whole entry): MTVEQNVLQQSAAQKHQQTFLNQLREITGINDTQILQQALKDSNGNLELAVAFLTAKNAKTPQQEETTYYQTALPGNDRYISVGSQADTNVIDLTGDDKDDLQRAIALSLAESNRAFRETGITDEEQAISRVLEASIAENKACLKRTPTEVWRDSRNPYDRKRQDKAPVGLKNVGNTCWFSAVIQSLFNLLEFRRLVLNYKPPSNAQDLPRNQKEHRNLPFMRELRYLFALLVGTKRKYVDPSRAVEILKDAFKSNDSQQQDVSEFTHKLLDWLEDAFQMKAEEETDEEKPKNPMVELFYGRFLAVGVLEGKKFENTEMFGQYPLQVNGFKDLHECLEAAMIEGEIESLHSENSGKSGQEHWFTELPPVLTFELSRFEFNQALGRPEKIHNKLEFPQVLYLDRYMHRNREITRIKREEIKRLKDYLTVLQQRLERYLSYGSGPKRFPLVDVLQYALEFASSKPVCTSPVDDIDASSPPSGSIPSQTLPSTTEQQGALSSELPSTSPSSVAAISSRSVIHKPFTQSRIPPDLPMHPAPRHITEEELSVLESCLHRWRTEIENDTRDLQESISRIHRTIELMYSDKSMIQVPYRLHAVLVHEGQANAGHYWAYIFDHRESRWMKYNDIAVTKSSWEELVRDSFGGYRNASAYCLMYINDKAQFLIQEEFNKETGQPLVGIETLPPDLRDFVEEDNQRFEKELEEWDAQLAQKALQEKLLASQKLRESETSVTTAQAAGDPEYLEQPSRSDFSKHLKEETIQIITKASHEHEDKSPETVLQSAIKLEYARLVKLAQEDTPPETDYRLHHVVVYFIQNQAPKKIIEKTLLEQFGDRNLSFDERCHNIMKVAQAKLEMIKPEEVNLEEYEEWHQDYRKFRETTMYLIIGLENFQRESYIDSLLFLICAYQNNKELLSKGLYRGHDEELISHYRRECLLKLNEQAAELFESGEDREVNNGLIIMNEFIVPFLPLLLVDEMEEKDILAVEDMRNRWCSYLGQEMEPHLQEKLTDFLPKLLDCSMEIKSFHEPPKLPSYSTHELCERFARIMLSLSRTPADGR
Procedure, shortened: as §1

[4] = molecular target: T3, USP28 (UniProt Q96RU2)
T3 sequence (whole entry): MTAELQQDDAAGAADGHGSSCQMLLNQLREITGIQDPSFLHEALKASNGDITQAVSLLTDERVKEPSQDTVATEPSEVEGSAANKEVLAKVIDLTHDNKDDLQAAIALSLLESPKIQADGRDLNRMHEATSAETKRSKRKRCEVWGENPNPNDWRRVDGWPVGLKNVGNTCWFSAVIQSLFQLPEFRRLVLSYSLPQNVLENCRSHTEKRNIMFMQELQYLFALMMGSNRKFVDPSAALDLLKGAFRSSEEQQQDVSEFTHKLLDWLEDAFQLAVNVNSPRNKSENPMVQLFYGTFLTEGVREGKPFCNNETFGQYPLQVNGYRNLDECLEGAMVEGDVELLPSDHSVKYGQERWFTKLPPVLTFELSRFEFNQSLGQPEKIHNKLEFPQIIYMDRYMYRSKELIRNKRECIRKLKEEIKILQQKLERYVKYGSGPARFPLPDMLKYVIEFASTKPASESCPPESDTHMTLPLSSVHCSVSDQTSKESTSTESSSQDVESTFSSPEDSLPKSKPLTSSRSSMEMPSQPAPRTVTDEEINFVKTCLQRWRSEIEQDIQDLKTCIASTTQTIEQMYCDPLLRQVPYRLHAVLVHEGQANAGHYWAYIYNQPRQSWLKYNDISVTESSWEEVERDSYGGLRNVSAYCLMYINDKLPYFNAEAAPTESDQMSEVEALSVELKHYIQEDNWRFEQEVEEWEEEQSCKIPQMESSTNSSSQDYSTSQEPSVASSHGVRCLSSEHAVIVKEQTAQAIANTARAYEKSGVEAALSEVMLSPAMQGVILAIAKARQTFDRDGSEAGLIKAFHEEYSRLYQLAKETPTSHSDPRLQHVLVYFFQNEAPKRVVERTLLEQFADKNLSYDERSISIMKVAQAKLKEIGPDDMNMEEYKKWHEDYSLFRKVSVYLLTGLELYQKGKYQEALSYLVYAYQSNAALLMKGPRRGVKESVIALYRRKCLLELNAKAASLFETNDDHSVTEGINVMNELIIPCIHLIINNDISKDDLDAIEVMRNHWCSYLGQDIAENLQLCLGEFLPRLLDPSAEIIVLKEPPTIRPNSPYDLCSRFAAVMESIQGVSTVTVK
Procedure, shortened: as §1

Measured: log2 ratio of Biotin-Ahx-Ub-VS probe labelling

Sequence of USP24 (Q9UPU5 whole entry): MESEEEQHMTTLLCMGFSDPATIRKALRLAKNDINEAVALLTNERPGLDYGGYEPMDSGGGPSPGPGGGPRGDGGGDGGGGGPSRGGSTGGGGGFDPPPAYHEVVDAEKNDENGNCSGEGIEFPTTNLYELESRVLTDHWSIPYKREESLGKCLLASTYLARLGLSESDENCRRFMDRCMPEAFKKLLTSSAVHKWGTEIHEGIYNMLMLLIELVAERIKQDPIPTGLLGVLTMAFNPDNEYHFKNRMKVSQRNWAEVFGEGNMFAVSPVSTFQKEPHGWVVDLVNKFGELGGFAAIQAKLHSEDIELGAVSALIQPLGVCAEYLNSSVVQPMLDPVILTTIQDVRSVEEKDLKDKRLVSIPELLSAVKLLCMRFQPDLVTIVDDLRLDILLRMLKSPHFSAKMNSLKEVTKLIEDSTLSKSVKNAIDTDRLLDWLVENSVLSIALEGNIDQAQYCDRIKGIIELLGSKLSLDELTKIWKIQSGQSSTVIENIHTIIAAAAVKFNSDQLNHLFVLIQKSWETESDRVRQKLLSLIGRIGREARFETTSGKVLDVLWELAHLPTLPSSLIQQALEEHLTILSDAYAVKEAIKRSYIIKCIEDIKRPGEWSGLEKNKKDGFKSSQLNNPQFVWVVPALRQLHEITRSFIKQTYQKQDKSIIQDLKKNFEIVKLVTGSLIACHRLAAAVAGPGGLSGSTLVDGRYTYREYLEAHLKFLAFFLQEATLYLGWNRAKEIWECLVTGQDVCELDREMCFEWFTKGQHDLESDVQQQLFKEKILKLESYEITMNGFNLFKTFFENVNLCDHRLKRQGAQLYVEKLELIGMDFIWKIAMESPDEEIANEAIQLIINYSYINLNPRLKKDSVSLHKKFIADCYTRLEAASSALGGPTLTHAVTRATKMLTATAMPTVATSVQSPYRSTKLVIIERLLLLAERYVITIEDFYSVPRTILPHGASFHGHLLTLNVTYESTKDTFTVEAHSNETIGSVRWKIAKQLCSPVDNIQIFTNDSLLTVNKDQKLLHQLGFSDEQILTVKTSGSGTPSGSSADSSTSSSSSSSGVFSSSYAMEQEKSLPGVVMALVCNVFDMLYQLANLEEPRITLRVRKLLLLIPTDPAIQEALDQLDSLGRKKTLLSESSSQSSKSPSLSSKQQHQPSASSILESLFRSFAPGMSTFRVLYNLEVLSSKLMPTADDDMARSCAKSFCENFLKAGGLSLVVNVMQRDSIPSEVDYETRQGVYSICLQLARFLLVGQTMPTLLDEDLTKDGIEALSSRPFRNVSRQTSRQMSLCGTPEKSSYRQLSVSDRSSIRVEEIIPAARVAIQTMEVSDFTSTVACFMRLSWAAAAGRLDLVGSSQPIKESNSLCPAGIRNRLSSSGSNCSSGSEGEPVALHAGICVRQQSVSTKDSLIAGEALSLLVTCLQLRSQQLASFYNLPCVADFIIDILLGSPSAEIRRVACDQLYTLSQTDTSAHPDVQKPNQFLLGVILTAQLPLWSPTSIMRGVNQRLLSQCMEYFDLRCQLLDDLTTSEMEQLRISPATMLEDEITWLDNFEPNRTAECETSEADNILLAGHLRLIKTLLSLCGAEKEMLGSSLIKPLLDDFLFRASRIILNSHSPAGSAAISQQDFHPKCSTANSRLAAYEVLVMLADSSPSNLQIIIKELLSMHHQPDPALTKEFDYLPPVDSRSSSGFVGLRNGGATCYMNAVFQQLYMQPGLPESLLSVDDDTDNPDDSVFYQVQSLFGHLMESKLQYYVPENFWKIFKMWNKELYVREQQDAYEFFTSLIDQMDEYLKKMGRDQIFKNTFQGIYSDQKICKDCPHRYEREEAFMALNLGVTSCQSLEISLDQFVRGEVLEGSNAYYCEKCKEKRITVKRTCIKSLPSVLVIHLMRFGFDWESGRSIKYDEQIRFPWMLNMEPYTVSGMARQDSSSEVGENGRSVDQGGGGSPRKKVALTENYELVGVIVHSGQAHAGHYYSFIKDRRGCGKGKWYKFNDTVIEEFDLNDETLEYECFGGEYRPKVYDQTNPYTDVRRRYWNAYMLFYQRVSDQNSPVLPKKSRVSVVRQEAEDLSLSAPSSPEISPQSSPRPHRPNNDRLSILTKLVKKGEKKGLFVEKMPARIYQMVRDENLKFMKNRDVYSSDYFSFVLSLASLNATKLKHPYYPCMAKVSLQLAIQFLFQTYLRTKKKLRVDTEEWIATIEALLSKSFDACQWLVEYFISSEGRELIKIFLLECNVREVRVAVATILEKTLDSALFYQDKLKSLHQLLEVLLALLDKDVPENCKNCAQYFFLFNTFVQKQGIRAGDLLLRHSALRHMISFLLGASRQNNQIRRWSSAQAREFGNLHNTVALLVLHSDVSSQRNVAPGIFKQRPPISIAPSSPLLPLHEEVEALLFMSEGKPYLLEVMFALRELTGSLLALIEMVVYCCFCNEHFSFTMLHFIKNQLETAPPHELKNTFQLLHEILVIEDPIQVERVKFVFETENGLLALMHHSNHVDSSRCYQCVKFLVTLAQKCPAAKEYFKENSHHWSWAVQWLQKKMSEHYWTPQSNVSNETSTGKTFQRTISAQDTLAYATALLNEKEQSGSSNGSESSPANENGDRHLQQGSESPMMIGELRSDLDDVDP

O=C(CCl)N1CCC(C(=O)N2CCCC2)CC1
inactive: [1] -0.228 | [2] -0.075 | [3] -0.128 | [4] -0.299
